Reference: the supplement of paper PMC7669877
± gives the uncertainty stated by the source.

System: Candidatus Liberibacter solanacearum in potato hairy roots
Assay: relative CLso titer (% of untreated control); higher = less inhibition of bacterial titer
Conditions: 10 µM; 72 h
Method: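 Primary screen of ~220 Spectrum collection (MicroSource) compounds at 10 µM (0.1% DMSO) on Candidatus Liberibacter solanacearum-infected potato hairy roots in multi-well plates (Gamborg B-5 medium, vacuum infiltrated, 21 °C, dark, 72 h). CLso titer was measured by qPCR of 16S rDNA normalised to potato RPL2 (2^-ddCq), pairwise-standardised against untreated controls, averaged over two biological replicates and expressed as % of untreated.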

| SMILES | relative CLso titer [%] |
| --- | --- |
| O=C1CCO1 | 103 ± 58 |
| Fc1ccc(Oc2ccnc3cc(Cl)cc(Cl)c23)cc1 | 85.4 ± 20 |
| CC[C@H]1CN2CCc3cc(OC)c(OC)cc3[C@@H]2C[C@@H]1C[C@H]1NCCc2cc(OC)c(OC)cc21 | 117 ± 28 |
| N.N.[Cl][Pt][Cl] | 76.7 ± 6.9 |
| C[C@@H]1C[C@@H]([C@H](O)CC2CC(=O)NC(=O)C2)C(=O)[C@@H](C)C1 | 214 ± 43 |
| [O-][n+]1ccccc1[S-].[O-][n+]1ccccc1[S-].[Zn+2] | 64.7 ± 4.9 |
| C[N+]12CCC(CC1)C(OC(=O)C(O)(c1ccccc1)c1ccccc1)C2 (stereo not given) | 57.1 ± 5 |
| CCCC(C)(COC(N)=O)COC(=O)NC(C)C (stereo not given) | 92.4 ± 17 |
| COc1cc2c(c(OC)c1OC)-c1ccc(OC)c(=O)cc1[C@@H](NC(C)=O)CC2 | 47.6 ± 2.7 |
| CC(C)C[C@H]1C(=O)N2CCC[C@H]2[C@]2(O)O[C@](NC(=O)[C@@H]3C=C4c5cccc6[nH]c(Br)c(c56)C[C@H]4N(C)C3)(C(C)C)C(=O)N12 | 76.9 ± 25 |
| CNC(C)[C@H](O)c1ccccc1 (stereo not given in full) | 160 ± 24 |
| CN[C@@H](C)[C@@H](O)c1ccccc1 | 98.4 ± 3.8 |
| CO[C@]12C[C@@H](COC(=O)c3cncc(Br)c3)CN(C)[C@@H]1Cc1cn(C)c3cccc2c13 | 135 ± 20 |
| COc1ccc2c(c1)[C@]13CCCC[C@@H]1[C@H](C2)N(C)CC3 | 539 ± 330 |
| CC(=O)O[C@H]1C[C@H](O[C@H]2[C@@H](O)C[C@H](O[C@H]3[C@@H](O)C[C@H](O[C@H]4CC[C@@]5(C)[C@H](CC[C@@H]6[C@@H]5C[C@@H](O)[C@]5(C)[C@@H](C7=CC(=O)OC7)CC[C@]65O)C4)O[C@@H]3C)O[C@@H]2C)O[C@H](C)[C@H]1O[C@@H]1O[C@H](CO)[C@@H](O)[C@H](O)[C@H]1O | 118 ± 37 |
| NC(=O)CN1CCCC1=O | 123 ± 35 |
| c1ccc2c(c1)sc1ccccc12 | 193 ± 4.5 |
| O=C(O)CCCc1ccc(N(CCCl)CCCl)cc1 | 111 ± 11 |
| CCCCCCCCCCCCCCCC[n+]1ccccc1 | 136 ± 72 |
| O=P1(N(CCCl)CCCl)NCCCO1 (stereo not given) | 39.8 ± 6.9 |
| Cc1cccc(C)c1NC1=NCCCS1 | 91.4 ± 17 |
| CCC(=O)O[C@H]1CC[C@H]2[C@@H]3CCC4=CC(=O)CC[C@]4(C)[C@H]3CC[C@]12C | 83.1 ± 2.9 |
| Cc1cc(O)ccc1Cl | 45.9 ± 1.8 |
| Cc1ccc(O)cc1.Cc1cccc(O)c1.Cc1ccccc1O | 70.4 ± 30 |
| O=c1[nH]c2ccccc2n1CCCN1CCC(n2c(=O)[nH]c3cc(Cl)ccc32)CC1 | 126 ± 28 |
| O=C(O)CCCO | 127 ± 31 |
| CN1C[C@H](C(=O)N[C@]2(C)O[C@@]3(O)[C@@H]4CCCN4C(=O)[C@H](Cc4ccccc4)N3C2=O)C[C@@H]2c3cccc4[nH]cc(c34)C[C@H]21 | 107 ± 46 |
| C[C@]12CC[C@H]3[C@@H](CCC4=CC(=O)CC[C@@]43C)[C@@H]1CC[C@@H]2O | 119 ± 11 |
| O=c1[nH]c2ccccc2n1C1CCN(CCCC(c2ccc(F)cc2)c2ccc(F)cc2)CC1 | 135 ± 2 |
| C[C@@H]1O[C@@H](O[C@H]2C[C@@H](O)[C@]3(CO)[C@H]4[C@H](O)C[C@]5(C)[C@@H](C6=CC(=O)OC6)CC[C@]5(O)[C@@H]4CC[C@]3(O)C2)[C@H](O)[C@H](O)[C@H]1O | 85.6 ± 47 |
